Screening data (PubChem BioAssay)
Sampled rows, rich in hits. Any-hit rate of the full collection: about 0.95%.
LmPK inh – qHTS Assay for Inhibitors of Leishmania Mexicana Pyruvate Kinase (LmPK); purified LmPK, Kinase-Glo ATP luminescence, 1 h; Potency, µM (series often up to 57.5 µM), for the others: at the highest dose activity change, negative = inhibition, hits mostly inhibitors; 0.37% of 290,000 active
Target sequence (Q27686 whole entry, looked up): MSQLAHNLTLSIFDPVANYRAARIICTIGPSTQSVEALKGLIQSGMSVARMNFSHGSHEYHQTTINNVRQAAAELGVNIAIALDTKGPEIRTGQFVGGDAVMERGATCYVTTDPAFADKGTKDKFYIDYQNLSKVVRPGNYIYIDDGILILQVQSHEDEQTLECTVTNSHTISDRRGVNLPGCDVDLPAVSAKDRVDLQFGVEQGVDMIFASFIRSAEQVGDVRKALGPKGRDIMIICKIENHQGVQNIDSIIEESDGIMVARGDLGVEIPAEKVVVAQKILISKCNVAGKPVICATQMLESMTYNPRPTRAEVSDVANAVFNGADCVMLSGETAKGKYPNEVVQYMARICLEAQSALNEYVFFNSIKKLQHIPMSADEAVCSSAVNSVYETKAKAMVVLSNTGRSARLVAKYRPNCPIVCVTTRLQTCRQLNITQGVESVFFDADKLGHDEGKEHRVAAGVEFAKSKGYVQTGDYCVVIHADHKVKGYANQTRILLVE
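ATP generated from ADP (0.1 mM) and PEP (0.5 mM) by 0.1 nM LmPK over 1 h at room temperature (pH 7.2 imidazole buffer) was detected by coupled luciferase luminescence. Values were normalized to uninhibited and no-enzyme wells.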
FBPA Giardia inh – qHTS Assay for Inhibitors of Fructose-1,6-bisphosphate Aldolase from Giardia Lamblia; A8B2U2; purified Giardia FBPA; Potency, µM (series often up to 59.6 µM), inactives show at the highest dose activity, negative = inhibition, actives largely listed as inhibitors; 0.71% of 290,000 active; AID 2451, 2010; also: nearly all actives have a fitted effect of over 55% in size
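Giardia FBPA (40 nM reagent) was preincubated 10 min at RT with compound (up to 57.5 uM final), then substrate plus GAPDH/TPI/NAD/arsenate coupling system with diaphorase/resazurin was added; resorufin fluorescence (525/598 nm) was read after 20 min.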
Tb PYK inh – qHTS of Trypanosoma Brucei Inhibitors; Potency, µM (highest dose often 76.8 µM), without a hit: at the highest dose activity, negative = inhibition, usual class: inhibitors; pyruvate kinase (Trypanosoma brucei), Q57TT1; TbPYK enzyme, Kinase-Glo Plus ATP luminescence, 45 min; 0.12% of 410,000 active; AID 624173, 2012; also: nearly all actives have a fitted effect of over 50% in size
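Glycolytic pyruvate kinase of T. brucei was incubated with substrate, test compound and 130 uM ADP for 45 minutes at room temperature. Luminescent Kinase-Glo Plus signal was measured after 10 minutes.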
RE007 growth inh – qHTS Assay for Inhibitors of the HIV-1 protein Vpr; S. pombe RE007 Vpr strain, BacTiter-Glo ATP luminescence, 24 h; Potency, µM (highest dose often 92.2 µM), inactives show top-dose activity change, negative = less growth, most hits filed as inhibitors; 0.21% of 360,000 active; active = well fitted falling curve with a large enough effect; inconclusive = small, poorly fitted or top-dose-only effect; inactive = no such curve, though single readings can be large or run the other way; also: nearly all actives have a fitted effect of over 50% in size
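Fission yeast strain RE007, carrying one chromosomally integrated HIV-1 vpr copy, was seeded at OD 0.01 in PMG+AL medium with 23 nL pinned compound. After 24 h at 30 °C and 99% humidity, viability was read by BacTiter-Glo luminescence.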
An asterisk follows results filed as active; ? = inconclusive; nt = no result given; [ ] = remark or other dose. Unless noted, calls follow the shape of the dose curve; as a rule, active = well fitted curve in the direction sought with a large enough effect; inconclusive = small, poorly fitted or top-dose-only effect, or another doubt; inactive = no such curve, though single readings can be large; an effect the other way counts as inactive or inconclusive. % is scaled to controls: 0 for no effect and ±100 for the full control effect; potency is read from the fitted curve at half-maximal effect.

SMILES	LmPK inh	FBPA Giardia inh	Tb PYK inh	RE007 growth inh
CCC(=O)OC1CCC2C3CCc4cc(O)ccc4C3CCC12C (stereo unspecified)	nt	nt	0%	nt
O=C(O)CSC1CC(=O)N(c2cccc(Cl)c2)C1=O (stereo unspecified)	3%	-9%	1%	0%
Oc1ccc(/C=N/Nc2nccnc2Cl)cc1	5µM*	-19%	?	?
COCn1c(-c2ccc(OC)cc2)nc2ccccc21	22µM*	1%	-9%	-4%
C=C1c2ccccc2O[C@H](C(=O)OCC)[C@@H]1CCC(C)C (tested in a mixture with another compound)	nt	-4%[89.2 µM]	nt	nt
CCOC(=O)c1cccc(NC(=O)c2cc(S(=O)(=O)N3CCCC3)cn2C)c1	nt	nt	2%	nt
CC(C)CC1OCCC=CC1C (stereo unspecified)	nt	-1%[12.9 µM]	nt	nt
COc1ccc(NC(=O)Cn2cc(S(=O)(=O)N3CCN(c4ccccc4F)CC3)c3ccccc3c2=O)cc1Cl	nt	nt	7%	nt
Cc1ccnc(N2C(=O)c3cccc4c([N+](=O)[O-])ccc(c34)C2=O)c1	1%	-22%	0%	?
CCOC(=O)C1CCCN(CC(=O)Nc2c(F)c(F)c(F)c(F)c2F)C1 (stereo unspecified)	5%	4%	1%	-16%
CCOC(=O)c1nn(-c2ccc3c(c2)OCCO3)cc1O	?	-1%	2%	-14%
CCOc1ccc(NC(=O)Cn2nc(-c3ccccc3Cl)n(CC)c2=S)cc1	2%	0%	3%	10%
C=C1CCN(C(CC(C)C)C(=O)NCCCc2ccccc2)S(=O)(=O)c2ccccc21 (stereo unspecified)	nt	-9%	nt	nt
CCN1/C(=C(\O)c2ccccc2)C(=O)c2ccccc2S1(=O)=O	-3%	-3%	3%	40µM*
Cc1ccc2c(c1)C(N1CCCC1=O)CC(c1ccco1)N2 (stereo unspecified)	11µM*	?	?	?
CCCCNc1ccc(C(=O)OCCN(CC)CC)cc1	nt	nt	4%	nt
Fc1ccc(NCc2cn3ccccc3n2)cc1	11µM*	?	6%	2%
CC1CCCN(C(=S)SCC(=O)c2cc(Br)cc(Br)c2O)C1 (stereo unspecified)	3%	-22%	-13%	-29%
O=C(/C=C/c1ccc([N+](=O)[O-])cc1)c1cccnc1	-3%	5%	-20%	16µM*
Cc1cc(C)c(S(=O)(=O)NCC23C=CC(O2)C2C(=O)N(c4ccccc4)C(=O)C23)c(C)c1 (stereo unspecified)	3%	nt	-20%	22µM*
CCOc1ccc(C(=O)Nc2cccc(C)n2)cc1	16µM*	-12%	-14%	?
Cc1cccc(C(=O)Nc2ccc(OCc3cc(=O)n4ccc(C)cc4n3)cc2)c1	nt	nt	4%	nt
O=C(c1ccc(Br)cc1)N1CCN(Cc2ccccc2)CC1	10%	-1%	-7%	-16%
CC(=O)NCCNc1nc2cc(-c3ccccc3CO)sc2c(=O)n1C	nt	nt	-5%	28µM*
Cc1nn(C)c(=O)n1-c1ccc(OCc2ccccc2)cc1	14µM*	7%	-17%	-10%
SMILES	LmPK inh	FBPA Giardia inh	Tb PYK inh	RE007 growth inh
COc1ccccc1Nc1nn2c(=O)c3ccc(C(=O)NCCc4ccccc4)cc3nc2s1	nt	nt	6%	nt
COc1ccccc1NC(=O)Cn1c(=O)n(CC(=O)NCc2ccccc2Cl)c(=O)c2sccc21	nt	nt	5%	nt
C=CCNC(=O)N1CCc2nc(CCCC)c3c(c2C1)CO[C@@H](C)C3	0%[11.5 µM]	3%[12.9 µM]	nt	nt
O=C(O)c1ccc2nc(-c3ccco3)c(-c3ccco3)nc2c1	-24%	6.3µM*	?	-11%
C=CCNC(=S)Nc1cccc2ccccc12	2%	16µM*	0%	-3%
NC(=O)C1CCN(C2CC(=O)N(c3cccc(F)c3)C2=O)CC1 (stereo unspecified)	-2%	4%	3%	14µM*
CO[C@@H]1[C@@H]([C@H](C)[C@@H]2O[C@@]3(CC[C@@](C)([C@H]4CC[C@@](C)([C@H]5O[C@H]([C@H]6O[C@](C)(O)[C@H](C)C[C@@H]6C)C[C@H]5O[C@H]5C[C@@H](OC)[C@H](OC)[C@@H](C)O5)O4)O3)C[C@@H](O)[C@@H]2C)O[C@@](O)(CC(=O)O)[C@H](C)[C@H]1OC	nt	nt	0%	nt
Cc1ccc(/C=N/NC(=O)c2ccc(-c3ccccc3)cc2)o1	0%	23%	-2%	-18%
O=C(N=Nc1c(O)[nH]c2ccccc12)c1cccs1	16µM*	-13%	0%	-12%
O=C1NN(c2ccccc2)C(=O)/C1=C\c1ccc(-c2cc([N+](=O)[O-])ccc2O)o1	18µM*	-26%	?	-9%
COc1ccc(Br)cc1CNc1ccc2[nH]c(=O)[nH]c2c1	2%	1%	-24%	5%
CC(C)c1ccc(N2C(=O)CC(Sc3ncn[nH]3)C2=O)cc1 (stereo unspecified)	2%	?	-18%	56µM*
